Reference: PubChem BioAssay (EPA / NIEHS)
Values joined by “and” are separate entries in the source; they are usually repeats but may differ in a detail not shown here. Equal entries are not always repeated. Results filed as inconclusive are left out. Where a structure was tested more than once in an assay, its records may differ in their call. Active and inactive are the calls of the source. The calls were made as follows, unless noted: active = hit-call score of the fitted dose curve at least 0.9, where 1 is the maximum; inactive = score below 0.9.

Experiments:
TTR (gene 7276) = assay: CCTE_GLTED_hTTR_0.5uM: CCTE's human Transthyretin (hTTR) Inhibition Assay, with 0.5uM TTR, Great Lakes Toxicology and Ecology Division (GLTED) Lab (AID 2284320)
In short: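 Probe (ANSA) displacement from 0.5 uM human transthyretin was followed by fluorescence (ex 380, em 475) after a 2 h incubation with chemical. Activity was scored as signal loss and fitted positively relative to DMSO.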

[1] = CCTE_Deisenroth_5AR_NBTE_donor: CCTE's 5alpha-reductase NanoBRET Target Engagement Assay […], Deisenroth Lab (AID 2284319); conditions: actives raise or lower the signal
In short: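 SRD5A2-NanoLuc, HEK293T, 20 h expression. Chemical 10 nM - 29.9 uM, 8 conc, duplicate; 3 h preincubation + 2 h testosterone tracer. Nano-Glo substrate plus extracellular NanoLuc inhibitor; donor lum 460 nm. DMSO baseline, bidirectional fit.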

[2] = CCTE_Deisenroth_5AR_NBTE_acceptor: CCTE's 5alpha-reductase NanoBRET Target Engagement Assay - Autofluorescence Screen, Deisenroth Lab (AID 2284321); conditions: actives raise or lower the signal;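 also: compound fluorescence in the acceptor channel under 460 nm excitation flags autofluorescence artifacts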
In short: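 Acceptor-channel fluorescence flags artifacts, with excitation fixed at 460 nm. Nominal 100 uM chemical samples were read in triplicate runs, and signal changes were fitted in both directions relative to DMSO.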

[3] = IUF_NPC2-5_viability_120hr: Viability Assessment at 120 hours in the Leibniz Research Institute for Environmental Medicine (IUF) Neural Progenitor Cell Migration and Differentiation Assay (NPC2-5) (AID 2284312)
In short: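 Human fetal (GW 16-19) neural progenitor spheres of 0.3 mm were plated on poly-D-lysine/laminin in N2 differentiation medium and exposed from day 0 for 120 h, with half-medium refresh at day 3. Viability was read as alamar blue resazurin-to-resorufin fluorescence against DMSO.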

[4] = CCTE_Mundy_HCI_iCellGluta_NOG_NeuriteLength: CCTE's Neurite Outgrowth Assay in iCellGluta cells for Neurite Length, Mundy Lab (AID 2284318; active = hit-call score of the fitted dose curve at least 0.9, where 1 is the maximum)
In short: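 Automated high-content imaging of betaIII-tubulin (Alexa Fluor-488) and Hoechst-stained cells gave neurite length, normalized to the DMSO baseline.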

[5] = VALA_TUBIPS_Agonist_TubuleLength: VALA Sciences human iPS-derived Endothelial Tubule Formation (TUBIPS) Agonism Assay (AID 2284311; active = hit-call score of the fitted dose curve at least 0.9, where 1 is the maximum)
In short: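 Agonist-mode readout is the gain in imaged tubule length versus DMSO baseline. It was measured by fluorescence high-content imaging 72 h after dosing human iPSC-derived endothelial cells.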

[6] = VALA_TUBIPS_Antagonist_TubuleLength: VALA Sciences human iPS-derived Endothelial Tubule Formation (TUBIPS) Antagonist Assay (AID 2284313; active = hit-call score of the fitted dose curve at least 0.9, where 1 is the maximum)
In short: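 Tubule length was quantified by high-content imaging of CD31- and nuclear-stained cells, with 0.1% DMSO as neutral and 100 uM suramin as inhibition control. Compounds were applied for 3 days, in 10 ng/ml VEGF, to cultures pre-grown 3 days.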

[7] = VALA_MIGHUV2_WoundArea: VALA Sciences human Umbilical Vein Endothelial Cell Migration (MIGHUV) Assay, Area of Scratch Wound after Recovery (AID 2284316; active = hit-call score of the fitted dose curve at least 0.9, where 1 is the maximum)
In short: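 Wound-area endpoint read by fluorescence imaging of Hoechst-stained nuclei after a 24 h recovery period following scratch of HUVEC monolayers (9000 cells/well). Chemicals dosed within 30 min post-scratch, triplicate 6-point series, 0.1% DMSO vehicle; Cytochalasin D positive control.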

IYD (gene 389434) = assay: CCTE_GLTED_hIYD: CCTE's human Iodotyrosine Deiodinase (xIYD) Inhibition Assay, Great Lakes Toxicology and Ecology Division (GLTED) Lab (AID 2284317; active = hit-call score of the fitted dose curve at least 0.9, where 1 is the maximum;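 also: cell-free human IYD enzyme made in baculovirus insect cells; iodide freed from monoiodotyrosine measured by cerium arsenite color change at 420 nm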)
In short: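 Deiodination of MIT by insect-cell-produced human IYD is measured after a 3 h incubation with test chemical. Free iodide passes through a Dowex column and accelerates Sandell-Kolthoff Ce4+ reduction, read at 420 nm; run in triplicate.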

[8] = VALA_TUBHUV_Antagonist_CellCount: Viability Assessment in the VALA Sciences human Umbilical Vein Endothelial Tubule Formation (TUBHUV) Antagonism Assay (AID 2284310; active = hit-call score of the fitted dose curve at least 0.9, where 1 is the maximum)
In short: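 Read-out is imaged cell count after nuclear and CD31 staining, fitted against 0.1% DMSO vehicle. Compounds were added for 3 days, in 10 ng/ml VEGF assay medium, to HUVEC–HDF co-cultures pre-grown 3 days.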

For FC(F)(I)C(F)(F)C(F)(F)C(F)(F)C(F)(F)C(F)(F)I, the AC50 (TTR (gene 7276)) was 1.91 µM (active) and 1.88 µM (active).
With CCOC(=O)CC(O)(CC(=O)OCC)C(=O)OCC the outcome [1] was “inactive” and the outcome [2] was “inactive”.
For CC#C[C@]1(O)CC[C@H]2[C@@H]3CCC4=CC(=O)CCC4=C3[C@@H](c3ccc(N(C)C)cc3)C[C@@]21C, the outcome [3] was “inactive”, the AC50 [4] was 50 µM (active) and the outcome [4] was “inactive”.
For C=C(C)C(=O)OCCC(F)(F)C(F)(F)C(F)(F)C(F)(F)C(F)(F)C(F)(F)F, the outcome [4] was “inactive”.
In the case of CC1=C(/C=C/C(C)=C/C=C/C(C)=C/C(=O)O)C(C)(C)CCC1, the outcome [3] is reported as “inactive”.
With COCC(C)O (configuration not stated) the outcome [1] was “inactive” and the outcome [2] was “inactive”.
In the case of O=C(O)Cc1cc(I)c(Oc2cc(I)c(O)c(I)c2)c(I)c1, the outcome [5] is reported as “inactive”, the outcome [6] is reported as “inactive” and the outcome [7] is reported as “inactive”.
In the case of O=C1OC2(c3ccccc31)c1cc(Br)c(O)c(Br)c1Oc1c2cc(Br)c(O)c1Br, the AC50 (IYD (gene 389434)) is reported as 42.2 µM (active), the outcome [1] is reported as “inactive” and the outcome [2] is reported as “inactive”.
For CCN(CC)CCNc1ccc(CNC=O)c2sc3ccc(OC)cc3c(=O)c12, the outcome [1] was “inactive” and the outcome [2] was “inactive”.
With O=[N+]([O-])c1ccc(O)cc1 the outcome [1] was “inactive” and the outcome [2] was “inactive”.
For CCC(=C(c1ccc(O)cc1)c1ccc(OCCN(C)C)cc1)c1ccccc1, the outcome (IYD (gene 389434)) was “inactive”.
In the case of CC(C)(C)c1cccc(C(C)(C)C)c1O, the AC50 (IYD (gene 389434)) is reported as 100 µM (active).
For CCCCCCCCOC(=O)CCCCCCCCC(=O)OCCCCCCCC, the outcome [1] was “inactive” and the outcome [2] was “inactive”.
For CCCCCCCCCCCCCC[N+](C)(C)C, the AC50 (IYD (gene 389434)) was 88.3 µM (active), the AC50 [1] was 42.7 µM (active) and the AC50 [2] was 26.2 µM (active).
With COCC(C)OCC(C)O (configuration not stated) the outcome [1] was “inactive” and the outcome [2] was “inactive”.
With CC(C)(C)c1ccc(O)c(C(C)(C)C)c1 the AC50 (IYD (gene 389434)) was 100 µM (active).
In the case of OCCC(F)(F)C(F)(F)C(F)(F)C(F)(F)C(F)(F)C(F)(F)C(F)(F)C(F)(F)F, the outcome [4] is reported as “inactive”.
In the case of CN1CCC[C@H]1c1cccnc1, the outcome [3] is reported as “inactive”.
For OCCC(F)(F)C(F)(F)C(F)(F)C(F)(F)C(F)(F)C(F)(F)F, the outcome [4] was “inactive”.
With CCCCCCCCCCCCc1ccccc1S(=O)(=O)O the outcome [8] was “inactive”, the outcome [6] was “inactive” and the outcome [7] was “inactive”. For the same molecule, the AC50 (IYD (gene 389434)) was 34.4 µM (active).
